Screening results from PubChem BioAssay.
Only some compounds are listed: those with a hit (about 9.3% of all), similar ones and a draw of the others.
NPC1 promoter act: NPC1 promoter activation; Huh7 NPC1 promoter luciferase reporter, 24 h; Potency, µM (series often up to 9.22 µM), for the others: top-dose activation, actives largely listed as activators; actives 2.4% (n = 320,000); AID 485313; note: % of control where 0% means no effect; nearly all actives have a fitted effect of over 60% in size
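Huh7 reporter cells (NPC1 promoter driving luciferase) are dosed with compound for 24 h at 37 °C, 5% CO2; luciferase detection reagent is then added and luminescence measured after 10 min at ambient temperature.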
SMN2 splice enh: increases expression of the SMN2 splice variant | HEK293 SMN2-luciferase splicing reporter, luminescence, 30-36 h | actives 2.8% (n = 210,000) | Potency, µM (doses to about 46.1 µM), inactives show at the highest dose activity change, positive = activation, most hits filed as activators; note: % of control where 0% means no effect; nearly all actives have a fitted effect of over 55% in size
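HEK293 cells carry an SMN2 […]–luciferase reporter in which exon 7 inclusion puts luciferase in frame. Cells were plated 10-12 h before compound addition, then incubated 30-36 h at 37C. ONE-Glo luminescence was read; sodium butyrate at 4.5 mM final served as control.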
ELG1 repair inh: inhibitors of ELG1-dependent DNA repair in HEK293T cells; Potency, µM (highest dose often 46.1 µM), for the others: at the top dose activity change, negative = inhibition, hits mostly inhibitors; HEK293T ELG1-luciferase reporter, luminescence, 16 h; DNA damage induced by 5-fluorouridine; actives 2.3% (n = 330,000); note: % is set by controls: 0 for no effect and ±100 for the full control effect; nearly all actives have a fitted effect of over 55% in size
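Overnight (16 hr) co-exposure of 2,000 cells/well to 5-fluorouridine and compound at 37 °C preceded detection. Luciferase was quantified via ONE-Glo luminescence; loss of signal denotes inhibition.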
Rab9 promoter act: activators of Rab9 promoter; Potency, µM (titrated, usually from 9.22 µM), inactives show top-dose activation, negative = inhibition, usual class: activators; AID 485297; actives 2.8% (n = 320,000); Huh7 Rab9 promoter-luciferase reporter, luminescence, 24 h; note: % of control where 0% means no effect; nearly all actives have a fitted effect of over 60% in size
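Stable Rab9-luc Huh7, 1500 cells/well, 2 h settle; cmpd in DMSO, 24 h, 37 °C/5% CO2; luciferase reagent 10 min RT; luminescence.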
ELG1 genotox: genotoxicity induction in ELG1-luciferase HEK293T cells | HEK293T ELG1-luciferase reporter, luminescence, 16 h | Potency, µM (doses to about 46 µM), without a hit: at the highest dose activity change, positive = activation, actives largely listed as activators | actives 1.3% (n = 330,000) | AID 504466; note: % of control where 0% means no effect; nearly all actives have a fitted effect of over 60% in size
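Genotoxicity was scored as increased ELG1-luciferase reporter signal, measured by ONE-Glo luminescence (30 min, room temperature). Compound or vehicle exposure of the HEK293T reporter cells lasted 16 hr at 37°C.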
FLuc modulator: inhibits or activates purified firefly luciferase, miR-21 counter-screen | P08659 | purified FLuc, Km substrates, luminescence inhibition | Potency, µM (top dose mostly 57.5 µM), inactives show at the highest dose activity change, negative = inhibition, hits mostly inhibitors | actives 6.9% (n = 360,000);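 note: plate controls were vehicle for no effect and reference inhibitor for full effect; nearly all actives have a fitted effect of over 55% in size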
Target sequence (P08659 whole entry, looked up): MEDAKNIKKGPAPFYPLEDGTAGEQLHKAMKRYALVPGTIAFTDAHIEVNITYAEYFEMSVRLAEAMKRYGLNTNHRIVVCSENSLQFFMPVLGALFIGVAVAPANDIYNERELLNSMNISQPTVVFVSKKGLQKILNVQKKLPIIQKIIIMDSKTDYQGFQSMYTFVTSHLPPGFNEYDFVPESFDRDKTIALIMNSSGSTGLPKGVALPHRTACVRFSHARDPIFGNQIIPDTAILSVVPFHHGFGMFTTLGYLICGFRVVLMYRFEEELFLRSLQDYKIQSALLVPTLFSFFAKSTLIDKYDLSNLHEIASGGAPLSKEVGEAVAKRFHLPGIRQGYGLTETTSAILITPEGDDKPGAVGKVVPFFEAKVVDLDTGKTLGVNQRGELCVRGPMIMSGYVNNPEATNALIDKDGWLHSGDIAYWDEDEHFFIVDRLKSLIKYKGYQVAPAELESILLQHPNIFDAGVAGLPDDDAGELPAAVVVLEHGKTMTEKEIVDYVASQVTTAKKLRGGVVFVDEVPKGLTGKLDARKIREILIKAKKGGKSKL
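Purified P. pyralis luciferase, 10 nM final, with Km-level 10 uM D-luciferin and 10 uM ATP in 50 mM Tris acetate pH 7.5, 10 mM Mg acetate, 0.01% Tween-20, 0.05% BSA; 6-point qHTS titration about 60 µM downward; luminescence read.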
* marks the source's active call; other numbers are inactive results; ? = inconclusive; . = not tested or not shown; [ ] = another dose, or the depositor's remark. Calls come from the whole dose curve; as a rule, active = well fitted curve in the direction sought with a large enough effect; inconclusive = small, poorly fitted or top-dose-only effect, or another doubt; inactive = no such curve, though single readings can be large; an effect the other way counts as inactive or inconclusive. Potency is the fitted concentration of half-maximal effect.

SMILES	NPC1 promoter act	SMN2 splice enh	ELG1 repair inh	Rab9 promoter act	ELG1 genotox	FLuc modulator
CCCN1C=CC(=C/C=C(\C#N)C(=O)OCC)C=C1	4µM*	14µM*	?	4µM*	?	6µM*
CCc1ccc(C(C(=O)NC2CCCC2)N(CCOC)C(=O)CCC(=O)Nc2cc(C)on2)cc1 (stereo unspecified)	0%	.	-20%	-2%	0%	5%
CCc1nnc(NC(=O)c2cccc(OC)c2)s1	3.2µM*	16µM*	?	3.2µM*	?	8.5µM*
O=C(CSc1nnc(NCc2ccccc2)s1)c1ccco1	17%	9%	9%	10%	5%	15µM*
O=C(NCCc1nc2ccccc2[nH]1)c1ccc(F)cc1	-4%	.	12%	-1%	-2%	11%
O=C(O)c1ccc(NC(=O)c2ccccc2NC(=O)c2ccccc2Br)cc1	0%	.	8%	1%	5%	17µM*
CCOc1ccc(N(C)C(=O)CCc2nnc3ccc(NCc4ccco4)nn23)cc1	-5%	.	?	-2%	8%	0%
CN1CCN(c2cc(-c3cc(O)c4ncccc4c3)ccn2)CC1	-3%	.	?	-5%	7%	4%
Cc1ccc2c(COC(=O)CNS(=O)(=O)c3ccccc3)cc(=O)oc2c1	.	.	?	.	5%	.
CC(C)c1c(C(=O)N/N=C/c2ccc3c(c2)OCO3)nnn1-c1nonc1N	1%	.	-13%	12%	2%	9.5µM*
COc1ccccc1NC(=O)c1ccc(-c2ccc(Br)cc2)o1	-19%	3%	-20%	-11%	20%	8.5µM*
CC1(C)S[C@@H]2[C@H](NC(=O)COc3ccccc3)C(=O)N2C1C(=O)OCc1cc2ccccc2n1S(=O)(=O)c1ccccc1 (stereo partly specified)	-4%	.	13%	-1%	-2%	3%
COc1cccc(/C=N\NC(=O)c2ccc(C)nc2)c1	23%	.	?	13%	11%	19µM*
CCn1c2ccccc2c2nc3ccccc3nc21	?	-29%	-1%	-4%	1%	?
CCOC(=O)Cn1nnc(-c2ccc(SC)cc2)n1	-2%	5%	17%	-3%	3%	12µM*
COc1ccccc1CCNC(=O)c1nc(-c2cccs2)no1	?	?	?	?	?	17µM*
Cc1cc(C(=O)CSc2ncnc3ccccc23)c(C)n1C1CC1	15%	.	?	-6%	0%	?
Cc1ccnc(NC(=O)c2sc3cc(Cl)ccc3c2Cl)c1	0.13µM*	6.3µM*	?	0.63µM*	2.9µM*	0.6µM*
COc1ccc(/C=N\NC(=O)c2ccccc2)cc1COc1ccc(F)cc1	-8%	.	?	10%	-6%	-3%
Cc1cc(=O)n(C)c(=O)n1CCCCCCOc1ccc([N+](=O)[O-])cc1	-15%	-4%[1.84 µM]	-11%	-21%	-1%	3%
CC12CCC(C(=O)N3CCCCCC3)(OC1=O)C2(C)C (stereo unspecified)	0%	-10%	-4%	-2%	-1%	2%
O=C(N/N=C/c1ccco1)C1CC1(c1ccccc1)c1ccccc1 (stereo unspecified)	-5%	.	-5%	0%	-7%	1%
CCOc1ccccc1-c1nc(C(N)=O)c2[nH]c(=O)n(-c3ccccc3)c2n1	9%	-14%	?	3%	0%	1%
CNC(=O)COC(=O)/C=C/c1cn(-c2ccccc2)nc1-c1ccc(C)o1	-1%	.	10%	-2%	0%	15µM*
CCOc1cccc2sc(=NC(=O)c3ccc(S(=O)(=O)N4CCOCC4)cc3)n(C)c12	12%	11%	1%	0%	1%	-5%
SMILES	NPC1 promoter act	SMN2 splice enh	ELG1 repair inh	Rab9 promoter act	ELG1 genotox	FLuc modulator
C/C(CC(=O)Nc1cccc(Cl)c1C)=N\NC(=O)C(=O)NCC(C)C	-3%	-11%	0%	-1%	0%	-2%
Brc1ccc2[nH]c3c(c2c1)CCC3	-4%	.	?	2%	-3%	-3%
COC(=O)[C@@]1(C)C=C[C@@H](Cc2ccccc2)N1C(=O)c1ccccc1	.	-8%	.	.	.	.
Cc1c(-c2ccco2)[n+](=O)c2c(n1[O-])CCCCC2	-4%	-14%	0%	0%	4%	3%
O=C(Cc1cccs1)Nc1ccccn1	-5%	?	26%	-4%	?	1%
Cc1cccc(-n2ncc3c(NC(C)C)ncnc32)c1	3.2µM*	3.5µM*	?	0.89µM*	2.6µM*	2.4µM*
COc1c(O)cc2c(c1O)C(=O)CC(c1ccccc1)O2 (stereo unspecified)	?	.	?	?	?	9.5µM*
COC(=O)c1cccc(C(=O)Nc2cnc3ccccc3c2)n1	4µM*	-5%	?	?	10%	24µM*
CCCCNS(=O)(=O)c1ccc(NC(=O)C2c3ccccc3Oc3ccccc32)cc1	1%	6%	2%	9%	7%	2%
O=c1cc(-c2ccccc2)oc2ccccc12	?	?	?	?	21µM*	?
Cc1cc(C)n(CC(O)Cn2ccc3ccccc32)n1 (stereo unspecified)	2%	0%	?	0%	-1%	2%
c1ccc2oc(-c3csc(NCC4CCCO4)n3)cc2c1 (stereo unspecified)	1.6µM*	?	?	0.4µM*	2.3µM*	1.5µM*
CC(=Nc1ccccc1O)c1sc2ccccc2c1O	6%	.	?	?	?	9.5µM*
Cc1nnc(SCc2ccccc2Cl)c2cc3occc3n12	.	.	.	.	.	17µM*
COc1cccc2cc(C(=O)NCc3ccccc3)c(=N)oc12	-4%	.	?	3%	14%	11µM*
COc1ccc(-c2cc(C(=O)N3CCOCC3)c3cc(C)ccc3n2)cc1	5%	1%	-2%	0%	2%	17µM*
Cn1c(-c2ccc(F)cc2)cnc1SCC(=O)N1CCCc2ccccc21	-1%	-11%	-10%	-6%	0%	?
O=C(c1ccc(N2CCCC2=O)cc1)N1CCN(c2ccccc2F)CC1	0%	.	-2%	-2%	0%	1%
C=CCn1c(SCC(=O)NNC(=O)Nc2ccc(C)cc2)nnc1-c1ccccc1	-4%	.	8%	-2%	0%	-2%
O=C(NCc1cccc(Br)c1)c1ccc(NC(=O)N2CCCCc3ccccc32)cc1	.	.	.	.	.	-7%
